# Source: article PMC8384837, “Expanding the binding specificity for RNA recognition by a PUF domain”
# Tests used:
# Test in all cases: yeast three-hybrid, YBZ-1, SC-Leu-His + 0.5 mM 3-AT, 4 days
# Settings in all cases: tags: N-Gal4 AD-HA kept; label: inside an RPR1-promoter hybrid RNA with tandem MS2 sites; ssRNA
# [1] = molecular target: PUM1 PUF domain R4-SNM (Homo sapiens, UniProt Q14671 828-1176, N971S;H972N;Q975M)
# Summary of the method: (§1)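 The interaction score is the log change in how often each variant appears, from input to selection. Frequencies came from PCR-amplified, Illumina-sequenced repeat regions of Pumilio-1 PUF domain libraries grown in strain YBZ-1 (LexA–MS2 coat fusion, HIS3 reporter) alongside matching RNA elements. Input plates were SC-Leu and selection plates were SC-Leu-His + 0.5 mM 3-AT, each for four days, and the log2 calculation used a pseudocount of 1 where a variant was absent.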
# [2] = molecular target: PUM1 PUF domain R4-EWY (Homo sapiens, UniProt Q14671 828-1176, N971E;H972W;Q975Y)
# Summary of the method: as §1
# [3] = molecular target: PUM1 PUF domain R5-QRW (Homo sapiens, UniProt Q14671 828-1176, C1007Q;Q1011W)
# Summary of the method: as §1
# [4] = molecular target: PUM1 PUF domain R5-HRP (Homo sapiens, UniProt Q14671 828-1176, C1007H;Q1011P)
# Summary of the method: as §1
# [5] = molecular target: PUM1 PUF domain R3-GVE (Homo sapiens, UniProt Q14671 828-1176, C935G;R936V;Q939E)
# Summary of the method: as §1
# [6] = molecular target: PUM1 PUF domain R3-TWG (Homo sapiens, UniProt Q14671 828-1176, C935T;R936W;Q939G)
# Summary of the method: as §1
# [7] = molecular target: T1, PUM1 PUF domain R6-LYC (Homo sapiens, UniProt Q14671 828-1176, N1043L;Q1047C)
# T1 sequence: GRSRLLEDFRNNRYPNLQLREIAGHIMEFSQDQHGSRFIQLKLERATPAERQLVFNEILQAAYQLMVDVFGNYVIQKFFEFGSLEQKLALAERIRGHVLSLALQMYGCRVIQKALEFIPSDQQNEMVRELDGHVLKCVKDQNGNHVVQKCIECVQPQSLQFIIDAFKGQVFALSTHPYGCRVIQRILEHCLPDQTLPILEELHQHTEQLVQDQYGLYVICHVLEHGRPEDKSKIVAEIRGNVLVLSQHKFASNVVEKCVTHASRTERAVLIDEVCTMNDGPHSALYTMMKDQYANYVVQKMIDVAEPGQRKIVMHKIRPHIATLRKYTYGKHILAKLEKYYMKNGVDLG
# Summary of the method: as §1
# [8] = molecular target: PUM1 PUF domain R7-GGN (Homo sapiens, UniProt Q14671 828-1176, S1079G;N1080G;E1083N)
# Summary of the method: as §1
# [9] = molecular target: PUM1 PUF domain R7-RVV (Homo sapiens, UniProt Q14671 828-1176, S1079R;N1080V;E1083V)
# Summary of the method: as §1
# [10] = molecular target: PUM1 PUF domain R1-KSS (Homo sapiens, UniProt Q14671 828-1176, S863K;R864S;Q867S)
# Summary of the method: as §1
sequence,measurement,setting,value
GGCUAGAACUAGUGGAUCCCCCGGCGCCCGGCGGCUCGAGCCCGGGUAAGUGUAUAUAGUCUGCAUGCCGCCGGGCGCCAUGCCUGCAGGUCGACUCUAGAAAACAUG,binding signal,[1],2.9 log2 enrichment (interaction score)
same,binding signal,[2],5.52 log2 enrichment (interaction score)
GGCUAGAACUAGUGGAUCCCCCGGCGCCCGGCGGCUCGAGCCCGGGUAAGUGUCAAUAGUCUGCAUGCCGCCGGGCGCCAUGCCUGCAGGUCGACUCUAGAAAACAUG,binding signal,[3],0.43 log2 enrichment (interaction score)
same,binding signal,[4],1.78 log2 enrichment (interaction score)
GGCUAGAACUAGUGGAUCCCCCGGCGCCCGGCGGCUCGAGCCCGGGUAAGUGUUAAUAGUCUGCAUGCCGCCGGGCGCCAUGCCUGCAGGUCGACUCUAGAAAACAUG,binding signal,[4],3.28 log2 enrichment (interaction score)
GGCUAGAACUAGUGGAUCCCCCGGCGCCCGGCGGCUCGAGCCCGGGUAAGUGUAAGUAGUCUGCAUGCCGCCGGGCGCCAUGCCUGCAGGUCGACUCUAGAAAACAUG,binding signal,[5],3.97 log2 enrichment (interaction score)
same,binding signal,[6],4.61 log2 enrichment (interaction score)
GGCUAGAACUAGUGGAUCCCCCGGCGCCCGGCGGCUCGAGCCCGGGUAAGUGUGAAUAGUCUGCAUGCCGCCGGGCGCCAUGCCUGCAGGUCGACUCUAGAAAACAUG,binding signal,[3],4.36 log2 enrichment (interaction score)
GGCUAGAACUAGUGGAUCCCCCGGCGCCCGGCGGCUCGAGCCCGGGUAAGUGAAAAUAGUCUGCAUGCCGCCGGGCGCCAUGCCUGCAGGUCGACUCUAGAAAACAUG,binding signal,[7],3.19 log2 enrichment (interaction score)
GGCUAGAACUAGUGGAUCCCCCGGCGCCCGGCGGCUCGAGCCCGGGUAAGUUUAAAUAGUCUGCAUGCCGCCGGGCGCCAUGCCUGCAGGUCGACUCUAGAAAACAUG,binding signal,[8],3.78 log2 enrichment (interaction score)
same,binding signal,[9],2.58 log2 enrichment (interaction score)
GGCUAGAACUAGUGGAUCCCCCGGCGCCCGGCGGCUCGAGCCCGGGUAAGUGUAAAUCGUCUGCAUGCCGCCGGGCGCCAUGCCUGCAGGUCGACUCUAGAAAACAUG,binding signal,[10],4.09 log2 enrichment (interaction score)
